This is part of a sample that, as a whole, favours compounds with a hit. Of some 79,000 tested, about 15% had one in any assay. A number with no mark means an inactive call. Active and inactive are the calls of the source. No stated cut-off is given here; in the data, active means growth inhibition above about 70%; inactive means the rest.

A short description of assay [1]: NCI Yeast Anticancer Drug Screen. Data for the rad50 strain (AID 155).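 Further: 0% = growth of vehicle-only cultures of the same strain.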 To be noted: S. cerevisiae rad50 strain growth inhibition, active compounds read high. The procedure, abridged: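 A DNA repair-deficient yeast mutant serves as the test organism; compound-induced growth inhibition is calculated against vehicle-treated cells.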
Assay [2] is described as follows: NCI Yeast Anticancer Drug Screen. Data for the mec2-1 strain (AID 157). To be noted: S. cerevisiae mec2-1 strain, active compounds read high. Summed up: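 Compounds were applied to mec2-1 yeast cells. Their growth was then compared with that of vehicle-treated cultures to give growth inhibition.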
The nature of assay [3]: NCI Yeast Anticancer Drug Screen. Data for the sgs1 mgt1 strain (AID 161).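 Further: 0% = growth of cultures given vehicle only.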 As to conditions: S. cerevisiae sgs1 mgt1 strain, active compounds read high. The procedure, abridged: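 Compounds are added to genetically altered yeast, and growth is compared with cultures given vehicle alone to give percent inhibition.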
Assay [4] in a line: NCI Yeast Anticancer Drug Screen. Data for the cln2 rad14 strain (AID 165).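 Further: 0% = growth equal to vehicle treated cultures.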 As to conditions: S. cerevisiae cln2 rad14 strain, active compounds read high. Summed up:
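Strain: cln2 rad14 yeast, altered in cell cycle control and DNA damage repair. Read-out: growth inhibition vs vehicle.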

The nature of assay [5]: NCI Yeast Anticancer Drug Screen. Data for the bub3 strain (AID 167). To be noted: S. cerevisiae bub3 mutant strain, active compounds read high. The procedure, abridged: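 Inhibition values come from growth of compound-treated mutant yeast normalised to vehicle-treated controls.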
Assay [6] is described as follows: NCI Yeast Anticancer Drug Screen. Data for the mlh1 rad18 strain (AID 175). To be noted: S. cerevisiae mlh1 rad18 strain growth inhibition, active compounds read high. The procedure, abridged:
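A repair-deficient yeast strain is exposed to test compound, and growth is scored relative to vehicle-treated controls.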

Where [7] appears, read: at 5.0 µM (retest, dose inferred, filed as 0.5).
Where [8] appears, read: at 50.0 µM (retest, dose inferred, filed as 5.0).

`O=C(O)C(Cc1ccc(O)cc1)NC(=O)N(c1ccccc1)c1ccccc1` (configuration not stated): the growth inhibition is 0% in assay [1] (setting [7]); 38% in assay [1] (setting [8]); 17.2% in assay [1] (at 50.0 µM); -11% in assay [2] (setting [7]); 52% in assay [2] (setting [8]); 25.1% in assay [2] (at 50.0 µM). Besides, the growth inhibition in assay [3] (setting [7]) was -205%; in assay [3] (setting [8]), 79% (active); in assay [3] (at 50.0 µM) it was 30.8%; in assay [4] (setting [7]), 3%; in assay [4] (setting [8]) it was 39%; in assay [4] (at 50.0 µM), 61.6%. Besides, the growth inhibition is 2% in assay [5] (setting [7]); 28% in assay [5] (setting [8]); 19% in assay [5] (at 50.0 µM); -4% in assay [6] (setting [7]); 74% (active) in assay [6] (setting [8]); 28.5% in assay [6] (at 50.0 µM).

Regarding `COC(=O)C1(c2ccc(N(C)C)cc2OC)CCCN(C(=O)Oc2ccccc2[N+](=O)[O-])CCc2c1[nH]c1ccccc21` (configuration not stated), the growth inhibition is 69% in assay [1] (setting [7]); 71% (active) in assay [1] (setting [8]); 74.9% (active) in assay [1] (at 50.0 µM); 83% (active) in assay [2] (setting [7]); 80% (active) in assay [2] (setting [8]); 66.8% in assay [2] (at 50.0 µM). In addition, the growth inhibition in assay [3] (setting [7]) was 52%; in assay [3] (setting [8]) it was 55%; in assay [3] (at 50.0 µM), 72.8% (active); in assay [4] (setting [7]) it was 39%; in assay [4] (setting [8]), 52%; in assay [4] (at 50.0 µM), 50.5%. The growth inhibition in assay [5] (setting [7]) was 53%; in assay [5] (setting [8]) it was 85% (active); in assay [5] (at 50.0 µM), 42%; in assay [6] (setting [7]), 83% (active); in assay [6] (setting [8]), 88% (active); in assay [6] (at 50.0 µM), 75.2% (active).

On to `CCc1ccc2c(-c3ccccc3)c3ccccc3c(-c3ccccc3)c2c1`, for which the growth inhibition in assay [1] (setting [7]) is 0%; in assay [1] (setting [8]) it was -4%; in assay [1] (at 50.0 µM), -7.9%; in assay [2] (setting [7]) it was 3%; in assay [2] (setting [8]), -10%; in assay [2] (at 50.0 µM), -5.6%. Further, the growth inhibition was 1% in assay [3] (setting [7]); 6% in assay [3] (setting [8]); -9.25% in assay [3] (at 50.0 µM); -4% in assay [4] (setting [7]); -11% in assay [4] (setting [8]); 34.9% in assay [4] (at 50.0 µM). In addition, the growth inhibition in assay [5] (setting [7]) was -4%; in assay [5] (setting [8]), -8%; in assay [5] (at 50.0 µM), 7.35%; in assay [6] (setting [7]), -1%; in assay [6] (setting [8]), -8%; in assay [6] (at 50.0 µM), 0.05%.

Regarding `COc1ccc(C(c2ccc(N(C)C)cc2)c2ccc(N(C)C)cc2)cc1`, the growth inhibition in assay [1] (setting [7]) was 97% (active); in assay [1] (setting [8]), 85% (active); in assay [1] (at 50.0 µM), 93.5% (active); in assay [2] (setting [7]) it was 98% (active); in assay [2] (setting [8]), 88% (active); in assay [2] (at 50.0 µM) it was 93% (active). The growth inhibition in assay [3] (setting [7]) is 99% (active); in assay [3] (setting [8]) it was 89% (active); in assay [3] (at 50.0 µM), 94% (active); in assay [4] (setting [7]), 98% (active); in assay [4] (setting [8]), 85% (active); in assay [4] (at 50.0 µM) it was 41.6%. Moreover, the growth inhibition in assay [5] (setting [7]) was 99% (active); in assay [5] (setting [8]), 90% (active); in assay [5] (at 50.0 µM), 94.5% (active); in assay [6] (setting [7]), 99% (active); in assay [6] (setting [8]) it was 87% (active); in assay [6] (at 50.0 µM), 73.2% (active).

Turning to `C(=C/c1ccccc1)/C=N/Nc1ccccc1`, the growth inhibition in assay [1] (setting [7]) was -139%; in assay [1] (setting [8]) it was -112%; in assay [1] (at 50.0 µM) it was -15.8%; in assay [2] (setting [7]), -52%; in assay [2] (setting [8]), -50%; in assay [2] (at 50.0 µM) it was 9.7%. Besides, the growth inhibition in assay [3] (setting [7]) was -53%; in assay [3] (setting [8]), -52%; in assay [3] (at 50.0 µM), -23.8%; in assay [4] (setting [7]) it was -61%; in assay [4] (setting [8]), -64%; in assay [4] (at 50.0 µM), -9%. Besides, the growth inhibition in assay [5] (setting [7]) is -72%; in assay [5] (setting [8]), -59%; in assay [5] (at 50.0 µM), 36.5%; in assay [6] (setting [7]), -107%; in assay [6] (setting [8]), -79%; in assay [6] (at 50.0 µM), 2.35%.

Consider `Cc1cccc(NC(=O)C(=O)C(C2OC(=O)c3ccccc32)[N+](=O)[O-])c1C` (configuration not stated), for which the growth inhibition in assay [1] (setting [7]) is 8%; in assay [1] (setting [8]) it was 69%; in assay [1] (at 50.0 µM), 85.4% (active); in assay [2] (setting [7]), -24%; in assay [2] (setting [8]) it was 82% (active); in assay [2] (at 50.0 µM), 86.8% (active). For the same compound, the growth inhibition was 9% in assay [3] (setting [7]); 75% (active) in assay [3] (setting [8]); 87.7% (active) in assay [3] (at 50.0 µM); 27% in assay [4] (setting [7]); 79% (active) in assay [4] (setting [8]); 90.4% (active) in assay [4] (at 50.0 µM). Further, the growth inhibition was -13% in assay [5] (setting [7]); 92% (active) in assay [5] (setting [8]); 88.3% (active) in assay [5] (at 50.0 µM); -21% in assay [6] (setting [7]); 89% (active) in assay [6] (setting [8]); 83.3% (active) in assay [6] (at 50.0 µM).

`c1ccc(-c2cc(N3CCCCC3)c(-c3ccccc3)o2)cc1`: the growth inhibition was -1% in assay [1] (setting [7]); 11% in assay [1] (setting [8]); 21.4% in assay [1] (at 50.0 µM); 9% in assay [2] (setting [7]); 14% in assay [2] (setting [8]); 1.1% in assay [2] (at 50.0 µM). Besides, the growth inhibition in assay [3] (setting [7]) was 8%; in assay [3] (setting [8]) it was 28%; in assay [3] (at 50.0 µM) it was 44.4%; in assay [4] (setting [7]) it was 1%; in assay [4] (setting [8]) it was 0%; in assay [4] (at 50.0 µM), -5.7%. Further, the growth inhibition was 7% in assay [5] (setting [7]); 12% in assay [5] (setting [8]); 85.4% (active) in assay [5] (at 50.0 µM); 15% in assay [6] (setting [7]); 43% in assay [6] (setting [8]); 25.1% in assay [6] (at 50.0 µM).

`CCC(C)n1c(C)nc2c(N)cc(C(F)(F)F)cc21` (configuration not stated): the growth inhibition was 0% in assay [1] (setting [7]); 11% in assay [1] (setting [8]); 74% (active) in assay [1] (at 50.0 µM); 3% in assay [2] (setting [7]); 30% in assay [2] (setting [8]); 95.8% (active) in assay [2] (at 50.0 µM). Also, the growth inhibition in assay [3] (setting [7]) was 4%; in assay [3] (setting [8]), 38%; in assay [3] (at 50.0 µM), 93.7% (active); in assay [4] (setting [7]) it was 1%; in assay [4] (setting [8]) it was 8%; in assay [4] (at 50.0 µM) it was 98.8% (active). In addition, the growth inhibition is -4% in assay [5] (setting [7]); 9% in assay [5] (setting [8]); 98% (active) in assay [5] (at 50.0 µM); 0% in assay [6] (setting [7]); 28% in assay [6] (setting [8]); 94.5% (active) in assay [6] (at 50.0 µM).

`CC(C)c1cccc2sc(NC(=O)C(=O)C(C#N)c3cccc4ccccc34)nc12` (configuration not stated): the growth inhibition is 0% in assay [1] (setting [7]); 14% in assay [1] (setting [8]); 19.2% in assay [1] (at 50.0 µM); 3% in assay [2] (setting [7]); 15% in assay [2] (setting [8]); -9.55% in assay [2] (at 50.0 µM). The growth inhibition in assay [3] (setting [7]) is 2%; in assay [3] (setting [8]), 10%; in assay [3] (at 50.0 µM), 0.25%; in assay [4] (setting [7]), 3%; in assay [4] (setting [8]), 8%; in assay [4] (at 50.0 µM), 13.2%. For the same compound, the growth inhibition in assay [5] (setting [7]) was 3%; in assay [5] (setting [8]), 5%; in assay [5] (at 50.0 µM), 5.05%; in assay [6] (setting [7]), 3%; in assay [6] (setting [8]), 9%; in assay [6] (at 50.0 µM) it was 12.2%.

For the origin of these results see PubChem BioAssay (NCI).
